Experiment in all cases: protein-binding microarray (PBM); PBM: ~300 nM protein, 6 mM HEPES pH 7.8, 80 mM KCl, 0.5 mM EDTA, 0.5 mM EGTA, 6% glycerol, 35 ng/ul poly-dIdC, 1% milk, 1 h, room temperature; Ap Aiptasia and Nv Nematostella (sea anemones) / Co Capsaspora / Aq Amphimedon (sponge) / Dm Drosophila / Hu human; RHD is the Rel homology domain; high values mean tight binding
Conditions in all cases: dsDNA, one strand shown

One assay addresses T1, GST-Ap-NF-kB RHD (Exaiptasia pallida (Aiptasia), UniProt A0A913YAJ5 2-422).
T1 sequence: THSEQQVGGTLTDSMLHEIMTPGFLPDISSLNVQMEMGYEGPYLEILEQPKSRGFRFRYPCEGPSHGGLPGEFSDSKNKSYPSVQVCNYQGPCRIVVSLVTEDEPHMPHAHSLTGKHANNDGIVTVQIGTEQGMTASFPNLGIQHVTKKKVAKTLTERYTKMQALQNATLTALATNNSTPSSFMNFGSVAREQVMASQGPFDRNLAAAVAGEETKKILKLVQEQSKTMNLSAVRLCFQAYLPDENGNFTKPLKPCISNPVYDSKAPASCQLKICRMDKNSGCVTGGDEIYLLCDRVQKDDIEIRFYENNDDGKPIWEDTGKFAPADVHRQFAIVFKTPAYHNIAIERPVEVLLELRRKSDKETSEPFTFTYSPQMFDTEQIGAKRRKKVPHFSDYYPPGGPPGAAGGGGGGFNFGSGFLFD

The target in assay [1] is T2, GST-Nv-NF-kB (Cys allele) (Nematostella vectensis, UniProt E5G601 2-411).
T2 sequence: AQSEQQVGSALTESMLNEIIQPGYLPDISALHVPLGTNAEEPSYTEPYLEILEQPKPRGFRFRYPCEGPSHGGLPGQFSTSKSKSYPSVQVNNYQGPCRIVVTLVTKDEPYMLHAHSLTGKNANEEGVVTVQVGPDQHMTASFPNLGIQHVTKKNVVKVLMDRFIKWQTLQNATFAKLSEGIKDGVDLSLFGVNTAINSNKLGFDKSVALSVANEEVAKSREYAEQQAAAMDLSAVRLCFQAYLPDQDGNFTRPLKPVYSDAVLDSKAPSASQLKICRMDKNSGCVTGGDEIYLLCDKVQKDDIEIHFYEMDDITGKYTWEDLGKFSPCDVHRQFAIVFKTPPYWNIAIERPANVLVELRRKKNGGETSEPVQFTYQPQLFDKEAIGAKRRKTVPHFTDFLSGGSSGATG

In another assay the target is T3, GST-Co-NF-kB (Capsaspora owczarzaki, UniProt F1ARL5 200-546).
T3 sequence: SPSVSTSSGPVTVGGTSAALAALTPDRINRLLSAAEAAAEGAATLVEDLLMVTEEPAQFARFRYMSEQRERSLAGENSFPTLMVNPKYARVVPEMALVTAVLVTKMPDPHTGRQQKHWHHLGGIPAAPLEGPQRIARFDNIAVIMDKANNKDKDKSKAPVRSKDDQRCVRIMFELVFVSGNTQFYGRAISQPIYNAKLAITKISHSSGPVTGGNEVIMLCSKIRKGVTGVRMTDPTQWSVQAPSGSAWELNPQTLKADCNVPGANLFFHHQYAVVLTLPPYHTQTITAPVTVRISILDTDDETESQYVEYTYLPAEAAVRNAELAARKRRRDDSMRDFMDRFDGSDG

A further assay concerns the target T4, GST-Dm-Relish (Drosophila melanogaster, UniProt Q94527 99-473).
T4 sequence: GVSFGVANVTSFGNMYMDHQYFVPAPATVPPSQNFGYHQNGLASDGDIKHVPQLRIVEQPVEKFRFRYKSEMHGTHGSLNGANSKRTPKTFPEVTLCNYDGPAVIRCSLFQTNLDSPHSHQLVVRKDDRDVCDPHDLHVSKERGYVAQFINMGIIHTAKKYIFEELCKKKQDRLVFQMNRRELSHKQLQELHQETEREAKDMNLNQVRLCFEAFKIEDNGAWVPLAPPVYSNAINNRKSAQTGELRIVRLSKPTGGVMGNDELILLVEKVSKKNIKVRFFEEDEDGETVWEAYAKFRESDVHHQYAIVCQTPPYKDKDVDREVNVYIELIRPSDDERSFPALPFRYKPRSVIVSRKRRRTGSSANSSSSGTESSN

The target of a further assay is T5, GST-Aq-NF-kB (Amphimedon queenslandica, UniProt A9Y5G7 2-389).
T5 sequence: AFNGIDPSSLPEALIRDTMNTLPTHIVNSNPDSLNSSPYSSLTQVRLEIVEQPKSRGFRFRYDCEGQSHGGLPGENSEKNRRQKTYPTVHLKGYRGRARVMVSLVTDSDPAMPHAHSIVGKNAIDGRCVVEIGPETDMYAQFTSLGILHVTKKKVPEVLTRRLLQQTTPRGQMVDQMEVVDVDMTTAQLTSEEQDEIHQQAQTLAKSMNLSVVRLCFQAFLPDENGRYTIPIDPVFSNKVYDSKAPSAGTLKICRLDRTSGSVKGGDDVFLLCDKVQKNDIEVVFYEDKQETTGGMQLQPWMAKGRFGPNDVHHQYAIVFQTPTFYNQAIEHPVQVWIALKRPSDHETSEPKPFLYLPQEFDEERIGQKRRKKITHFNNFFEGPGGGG

Here are results for 26 sequences from PMC5700166.

Turning to “CCGATTAACATCATGGGTGGGAATGATGTTAATCGGGTCTTGATTCGCTTGACGCTGCTG”, the binding signal with GST-Ap-NF-kB RHD came out at 1.4 z-score; in assay [1], 1.79 z-score; in the assay with GST-Co-NF-kB, 2.62 z-score; with GST-Dm-Relish, 1.66 z-score; with GST-Aq-NF-kB it was 2.5 z-score.
For “CCGATTAACATCAGGGGGTAGGATGATGTTAATCGGGTCTTGATTCGCTTGACGCTGCTG”, in that order: 4.15 z-score, 2.75 z-score, 3.64 z-score, 1.35 z-score and 2.89 z-score.
In the same order, the values of “CCGATTAACATCACTGTTTTCCCTGATGTTAATCGGGTCTTGATTCGCTTGACGCTGCTG” are 2.63 z-score, 4.15 z-score, 4.9 z-score, 1.62 z-score and 3.31 z-score.
In the same order, the values of “CCGATTAACATCAGGGAGCTCCCTGATGTTAATCGGGTCTTGATTCGCTTGACGCTGCTG” are 4.49 z-score, 3.24 z-score, 1.46 z-score, 3.76 z-score and 6.36 z-score.
Turning to “CCGATTAACATCAAACCCCCCCATGATGTTAATCGGGTCTTGATTCGCTTGACGCTGCTG”, the binding signal was determined as 6.35 z-score with GST-Ap-NF-kB RHD; 4.78 z-score in assay [1]; 5.7 z-score with GST-Co-NF-kB; 6.81 z-score with GST-Dm-Relish; 5.02 z-score with GST-Aq-NF-kB.
For “CCGATTAACATCAGGGTGTTTTATGATGTTAATCGGGTCTTGATTCGCTTGACGCTGCTG”, in that order: 2.75 z-score, 2.67 z-score, 1.55 z-score, 3.11 z-score and 4.69 z-score.
In the same order, the values of “CCGATTAACATCAAACACTCCCCTGATGTTAATCGGGTCTTGATTCGCTTGACGCTGCTG” are 4.43 z-score, 3.84 z-score, 3.52 z-score, 1.65 z-score and 4.61 z-score.
As for “CCGATTAACATCAAAGGAATCCCTGATGTTAATCGGGTCTTGATTCGCTTGACGCTGCTG”, the binding signal with GST-Ap-NF-kB RHD is 3.02 z-score; in assay [1], 2.14 z-score; with GST-Co-NF-kB it was 1.06 z-score; in the assay with GST-Dm-Relish it was 7.59 z-score; with GST-Aq-NF-kB it was 2.92 z-score.
In the same order, the values of “CCGATTAACATCAGGGGGTATACTGATGTTAATCGGGTCTTGATTCGCTTGACGCTGCTG” are 5.81 z-score, 3.11 z-score, 4.82 z-score, 6.38 z-score and 4.14 z-score.
In the same order, the values of “CCGATTAACATCAGGGGAATGACTGATGTTAATCGGGTCTTGATTCGCTTGACGCTGCTG” are 5.81 z-score, 6.43 z-score, 3.9 z-score, 5.22 z-score and 5.09 z-score.
For “CCGATTAACATCAGGGACACCCCTGATGTTAATCGGGTCTTGATTCGCTTGACGCTGCTG”, in that order: 6.11 z-score, 4.44 z-score, 3.39 z-score, 7.09 z-score and 6.84 z-score.
As to “CCGATTAACATCAGGGAAGTCCATGATGTTAATCGGGTCTTGATTCGCTTGACGCTGCTG”, the binding signal with GST-Ap-NF-kB RHD turned out to be 2.24 z-score; in assay [1], 2.51 z-score; in the assay with GST-Co-NF-kB, 1.08 z-score; with GST-Dm-Relish, 7.44 z-score; in the assay with GST-Aq-NF-kB, 4.62 z-score.
For “CCGATTAACATCACAGTACCCCCTGATGTTAATCGGGTCTTGATTCGCTTGACGCTGCTG”, in that order: 5.34 z-score, 2.85 z-score, 3.67 z-score, 1.94 z-score and 2.91 z-score.
On to “CCGATTAACATCAGAATAACCCCTGATGTTAATCGGGTCTTGATTCGCTTGACGCTGCTG”, for which the binding signal with GST-Ap-NF-kB RHD was found to be 5.37 z-score; in assay [1] it was 3.87 z-score; with GST-Co-NF-kB, 1.66 z-score; with GST-Dm-Relish it was 3.29 z-score; with GST-Aq-NF-kB, 4.42 z-score.
For “CCGATTAACATCAAAGGTCCCCCTGATGTTAATCGGGTCTTGATTCGCTTGACGCTGCTG”, in that order: 6.07 z-score, 4.14 z-score, 4.7 z-score, 4.42 z-score and 4.58 z-score.
In the same order, the values of “CCGATTAACATCAAACTCTCCCCTGATGTTAATCGGGTCTTGATTCGCTTGACGCTGCTG” are 5.13 z-score, 4.94 z-score, 6.22 z-score, 1.21 z-score and 4.74 z-score.
In the same order, the values of “CCGATTAACATCAAGAATTCCCATGATGTTAATCGGGTCTTGATTCGCTTGACGCTGCTG” are 4.1 z-score, 5.41 z-score, 3.48 z-score, 4.5 z-score and 4.33 z-score.
Turning to “CCGATTAACATCAACTAATTCCCTGATGTTAATCGGGTCTTGATTCGCTTGACGCTGCTG”, the binding signal with GST-Ap-NF-kB RHD stood at 2.18 z-score; in assay [1], 4.19 z-score; in the assay with GST-Co-NF-kB it was 3.13 z-score; in the assay with GST-Dm-Relish, 1.91 z-score; with GST-Aq-NF-kB, 3.44 z-score.
Turning to “CCGATTAACATCAGGGAACAACCTGATGTTAATCGGGTCTTGATTCGCTTGACGCTGCTG”, the binding signal was 2.52 z-score with GST-Ap-NF-kB RHD; 2.46 z-score in assay [1]; 1.05 z-score with GST-Co-NF-kB; 4.7 z-score in the assay with GST-Dm-Relish; 4.61 z-score in the assay with GST-Aq-NF-kB.
With “CCGATTAACATCAGGGTATTACCTGATGTTAATCGGGTCTTGATTCGCTTGACGCTGCTG”, the binding signal turned out to be 4.39 z-score with GST-Ap-NF-kB RHD; 6.02 z-score in assay [1]; 1.57 z-score with GST-Co-NF-kB; 5.28 z-score with GST-Dm-Relish; 7.69 z-score in the assay with GST-Aq-NF-kB.
In the same order, the values of “CCGATTAACATCAGTAACTCCCTTGATGTTAATCGGGTCTTGATTCGCTTGACGCTGCTG” are 2.54 z-score, 2.67 z-score, 1.16 z-score, 2.91 z-score and 3.78 z-score.
Take “CCGATTAACATCAGGCACTCCCCTGATGTTAATCGGGTCTTGATTCGCTTGACGCTGCTG”: the binding signal with GST-Ap-NF-kB RHD turned out to be 4.75 z-score; in assay [1], 3.18 z-score; with GST-Co-NF-kB, 2.45 z-score; with GST-Dm-Relish, 3.63 z-score; with GST-Aq-NF-kB, 4.71 z-score.
For the sequence “CCGATTAACATCAGGGAATTATATGATGTTAATCGGGTCTTGATTCGCTTGACGCTGCTG”, the binding signal in the assay with GST-Ap-NF-kB RHD was determined as 4.16 z-score; in assay [1] it was 6.68 z-score; with GST-Co-NF-kB it was 4.16 z-score; in the assay with GST-Dm-Relish, 3.26 z-score; with GST-Aq-NF-kB, 6.69 z-score.
In the case of “CCGATTAACATCAAAAATCCCTATGATGTTAATCGGGTCTTGATTCGCTTGACGCTGCTG”, the binding signal is 5.18 z-score with GST-Ap-NF-kB RHD; 5.21 z-score in assay [1]; 1.39 z-score with GST-Co-NF-kB; 6.49 z-score in the assay with GST-Dm-Relish; 5.85 z-score with GST-Aq-NF-kB.
On to “CCGATTAACATCAGCGAATTCCCTGATGTTAATCGGGTCTTGATTCGCTTGACGCTGCTG”, for which the binding signal in the assay with GST-Ap-NF-kB RHD stood at 3.47 z-score; in assay [1], 4.45 z-score; with GST-Co-NF-kB, 2.15 z-score; with GST-Dm-Relish, 2.72 z-score; with GST-Aq-NF-kB, 3.61 z-score.
For the sequence “CCGATTAACATCAATGTCCCCCCTGATGTTAATCGGGTCTTGATTCGCTTGACGCTGCTG”, the binding signal with GST-Ap-NF-kB RHD is 5.26 z-score; in assay [1], 4.79 z-score; in the assay with GST-Co-NF-kB it was 8.35 z-score; in the assay with GST-Dm-Relish, 3.82 z-score; in the assay with GST-Aq-NF-kB it was 4.85 z-score.
